In experiment [1] the target is Cytochrome P450 3A4 (Homo sapiens) (UniProt P08684). As to the kind of experiment: qHTS Assay for Activators of Cytochrome P450 3A4 (AID 885; active = well fitted curve in the direction sought with a large enough effect; an effect the other way counts as inactive or inconclusive; also: nearly all actives have a fitted effect of over 65% in size). Summed up:
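Quantitative HTS format: compounds preincubated with 20nM human CYP3A4 and Luciferin-PPXE substrate at KM, reaction started by NADPH regeneration, stopped after 60 min, luciferase luminescence read 20 min later.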

A short description of experiment [2]: Confirmation and Secondary Assay for Modulators of Hemoglobin Beta Chain Splicing at IVS2 654 locus (AID 910; active = well fitted curve in the direction sought with a large enough effect; an effect the other way counts as inactive or inconclusive;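 also: HeLa cells stably carrying EGFP split by mutant beta-globin IVS2-654 intron; per-well total GFP intensity by laser scanning cytometry after 2-day treatment; % of control where 0% means no effect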). Summed up:
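Readout: per-well total peak green fluorescence (488 nm ex, 500–520 nm em) from objects 5–250 µm, reflecting correct splicing of an EGFP-654 reporter. Compounds were applied for 2 days at 37 °C to overnight-plated HeLa EGFP-654 cells; controls were DMSO and 500 nM IVS2-654 PNA.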

A short description of experiment [3]: Confirmation and Secondary Assay for Modulators of Hemoglobin Beta Chain Splicing at IVS2 705 locus (AID 930; active = well fitted curve in the direction sought with a large enough effect; an effect the other way counts as inactive or inconclusive;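 also: HeLa cells stably expressing the EGFP-705 splicing reporter; GFP fluorescence per well restored by corrected splicing of the IVS2-705 intron in EGFP; % of control where 0% means no effect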). Summed up: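 Secondary splice-site specificity test uses HeLa expressing CMV-driven EGFP interrupted by IVS2-705; cells were treated 2 days at 37C with 500 nM antisense PNA as positive control.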
The nature of experiment [4]: qHTS Assay for Lipid Storage Modulators (AID 1519). As to activity change, negative = inhibition: % is scaled to controls: 0 for no effect and ±100 for the full control effect. The note with it: Drosophila S3 cells, BODIPY lipid droplet/cell ratio, laser cytometry, cells loaded with oleic acid. An outline of the steps:
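Cells seeded at 5,000 per well were treated with compounds over a concentration series and loaded with oleic acid (400 uM, as added). Lipid droplet fluorescence (488 nm excitation, 500-530 nm channel) was read by laser-scanning cytometry and normalized to 20 uM Triacsin C.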

A short description of experiment [5]: Confirmatory qHTS to identify inhibitors of SARS-CoV-2 cell entry (AID 1645844). Also: potency is read from the fitted curve at half-maximal effect; nearly all actives have a fitted effect of over 45% in size. Summed up:
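Luminescence from a luciferase reporter, read 48 hr after pseudotyped-particle addition, gives entry signal, normalised to spike-bearing PP wells and bald PP lacking fusion protein wells. Cells are Expi293F stably expressing human ACE2, compound-pretreated 1 hr.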

Experiment [6] can be described thus: Primary qHTS to identify inhibitors of SARS-CoV-2 cell entry (AID 1645846). Also: nearly all actives have a fitted effect of over 45% in size. The note with it: SARS-CoV-2 pseudovirus cell entry assay, luminescence; activity change, negative = inhibition: at 57.1 µM (top of the series) unless noted. Summed up: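 Using luciferase-reporting pseudoviruses carrying Wuhan-Hu-1 spike, the screen tracks entry into stably ACE2-expressing cells over 48 hr. Activity is expressed relative to spike particles versus particles lacking any fusion protein.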

Experiment [7] can be described thus: VSVG counterscreen qHTS to identify inhibitors of SARS-CoV-2 cell entry (AID 1645847). Also: potency is read from the fitted curve at half-maximal effect; nearly all actives have a fitted effect of over 65% in size. Summed up: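 Entry of VSV-G pseudotyped particles into human ACE2-expressing HEK293 cells was measured by luciferase luminescence 48 h after infection, with compound added 1 h beforehand.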
Experiment [8] is described as follows: Cytotoxicity counterscreen for inhibitors of SARS-CoV-2 cell entry (AID 1645845). Also: % is scaled to controls: 0 for no effect and ±100 for the full control effect; nearly all actives have a fitted effect of over 50% in size. The note with it: outcome: dose series up to 57.1 µM unless noted. An outline of the steps: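 48 h compound treatment (after 1 h preincubation), HEK293-ACE2 cells, 37 C/5% CO2; ATP luminescence endpoint; normalized to cell wells and media blanks.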

Inconclusive results are not listed. Activity calls are given as the source filed them. Unless noted, calls follow the shape of the full dose curve.

Cytochrome P450 3A4 (Homo sapiens), sequence (P08684 whole entry, looked up): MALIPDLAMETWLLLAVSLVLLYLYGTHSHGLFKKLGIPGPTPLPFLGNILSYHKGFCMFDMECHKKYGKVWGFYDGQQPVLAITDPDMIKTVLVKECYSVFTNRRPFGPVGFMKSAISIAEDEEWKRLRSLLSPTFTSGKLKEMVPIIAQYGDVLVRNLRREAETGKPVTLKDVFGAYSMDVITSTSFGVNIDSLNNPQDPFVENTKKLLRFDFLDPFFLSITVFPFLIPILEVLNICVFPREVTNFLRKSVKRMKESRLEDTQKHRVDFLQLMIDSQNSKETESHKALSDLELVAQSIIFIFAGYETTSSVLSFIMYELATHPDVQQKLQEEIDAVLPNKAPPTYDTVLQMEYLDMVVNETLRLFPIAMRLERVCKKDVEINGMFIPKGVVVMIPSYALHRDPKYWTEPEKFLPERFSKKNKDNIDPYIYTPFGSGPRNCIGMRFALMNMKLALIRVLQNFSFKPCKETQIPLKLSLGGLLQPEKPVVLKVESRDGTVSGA

Take `NCC(=O)c1ccccc1`: the Potency result in experiment [1], in experiment [2] and in experiment [3] was “inactive” in each case. Besides, the activity change, negative = inhibition in experiment [4] (at 57.5 µM (top of the series)) was 8.66% (inactive). Further, the values for the max response in experiment [4] (measured here: cell count channel max response) and in experiment [4] (measured here: lipid channel max response) were 23.8% and 35.4%, respectively.
For the compound `CC[C@]12C=CCN3CC[C@@]4(c5cc([C@@]6(C(=O)OC)C[C@H]7C[C@@H](C(C)(F)F)CN(Cc8c6[nH]c6ccccc86)C7)c(OC)cc5N(C)[C@H]4[C@@](O)(C(=O)OC)[C@@H]1OC(C)=O)[C@@H]32`, the results for the Potency in experiment [5] and in experiment [7] were 359 nM (active) and 127 nM (active), respectively. Besides, the activity change, negative = inhibition in experiment [6] was -76.7% [at 19 µM].
Consider `Cc1cc(/C=c2/sc3nc4ccccc4n3c2=O)c(C)n1-c1ccccc1`, for which the Potency was 34.1 nM (active) in experiment [5] and 68.1 nM (active) in experiment [7]. Also, the Potency entry in experiment [8] was “inactive”. In addition, in experiment [6], the activity change, negative = inhibition is -93.9%.

These data come from PubChem BioAssay (NCATS).
